Consider one sequence from PMC7862700, “An all-to-all approach to the identification of sequence-specific readers for epigenetic DNA modifications on cytosine”.

What all share (test): DAPPL (digital affinity profiling via proximity ligation, sequencing); 10 mM Tris-HCl pH 7.5, 50 mM NaCl, 1 mM DTT, 4% glycerol, room temperature, 30 min; GST-TFs on glutathione beads, 16-mer random dsDNA library, 0.1% formaldehyde crosslink after washing; high values mean tight binding
One test addresses T1, FEV (Homo sapiens, UniProt Q99581 1-238).
T1 sequence: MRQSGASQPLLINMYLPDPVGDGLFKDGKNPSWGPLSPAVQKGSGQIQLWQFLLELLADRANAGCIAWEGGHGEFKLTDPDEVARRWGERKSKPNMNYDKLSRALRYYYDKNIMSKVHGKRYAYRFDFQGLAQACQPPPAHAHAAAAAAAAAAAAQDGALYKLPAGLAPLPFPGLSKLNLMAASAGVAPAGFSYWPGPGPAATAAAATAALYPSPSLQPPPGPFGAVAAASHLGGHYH
The following applies: protein: recombinant; tags: N-terminal GST; dsDNA, one strand shown. Summed up: (§1)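 Human transcription factors were made in yeast as GST fusions, captured on glutathione beads and barcoded with DNA. With a tag-only sample included, the pool was incubated with 200 nmole of a random double-stranded 16-mer DNA library in Tris/NaCl/DTT/glycerol buffer at room temperature for 30 min, then crosslinked with 0.1% formaldehyde after washing, ligated by proximity, amplified and sequenced. For binding signal, each hexamer's read frequency for a factor is divided by its frequency for the tag-only sample.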

For the next test, the target named is ETV5 (Homo sapiens, UniProt P41161 1-510). To be noted: protein: recombinant; tags: N-terminal GST; dsDNA, one strand shown. An outline of the steps:
as §1

Another test deals with HSF1 (Homo sapiens, UniProt Q00613 1-529). To be noted: protein: recombinant; tags: N-terminal GST; chain copies: 3; dsDNA, one strand shown. An outline of the steps:
as §1

In the next test the target is T2, SPIC (Homo sapiens, UniProt Q8N5J4 1-248).
T2 sequence: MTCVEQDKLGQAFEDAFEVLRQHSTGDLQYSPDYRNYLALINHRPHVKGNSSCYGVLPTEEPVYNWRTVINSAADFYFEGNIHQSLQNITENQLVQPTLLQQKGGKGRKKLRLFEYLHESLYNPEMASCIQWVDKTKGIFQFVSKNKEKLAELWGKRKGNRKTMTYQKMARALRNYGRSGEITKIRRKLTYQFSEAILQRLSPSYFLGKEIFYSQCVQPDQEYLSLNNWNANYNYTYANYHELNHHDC
To be noted: protein: recombinant; tags: N-terminal GST; dsDNA, one strand shown. Summed up:
as §1

A further test has as its target ELF4 (Homo sapiens, UniProt Q99607 1-663). To be noted: protein: recombinant; tags: N-terminal GST; dsDNA, one strand shown. Summed up: as §1
The next test deals with T3, ELK4 (Homo sapiens, UniProt P28324-2 1-405).
T3 sequence: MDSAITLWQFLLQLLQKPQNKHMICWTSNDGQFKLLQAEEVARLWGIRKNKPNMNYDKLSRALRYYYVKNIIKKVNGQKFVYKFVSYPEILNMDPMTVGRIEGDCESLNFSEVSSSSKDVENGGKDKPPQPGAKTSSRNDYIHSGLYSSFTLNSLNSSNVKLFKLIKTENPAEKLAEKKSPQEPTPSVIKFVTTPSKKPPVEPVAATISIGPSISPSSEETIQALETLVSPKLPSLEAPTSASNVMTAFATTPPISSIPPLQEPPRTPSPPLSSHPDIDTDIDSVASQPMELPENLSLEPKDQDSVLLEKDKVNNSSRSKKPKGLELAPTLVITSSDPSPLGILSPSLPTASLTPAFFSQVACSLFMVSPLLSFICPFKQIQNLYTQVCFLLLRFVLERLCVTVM
The following applies: protein: recombinant; tags: N-terminal GST; dsDNA, one strand shown. Summed up:
as §1

The target in the next test is T4, ETV2 (Homo sapiens, UniProt O00321 1-342).
T4 sequence: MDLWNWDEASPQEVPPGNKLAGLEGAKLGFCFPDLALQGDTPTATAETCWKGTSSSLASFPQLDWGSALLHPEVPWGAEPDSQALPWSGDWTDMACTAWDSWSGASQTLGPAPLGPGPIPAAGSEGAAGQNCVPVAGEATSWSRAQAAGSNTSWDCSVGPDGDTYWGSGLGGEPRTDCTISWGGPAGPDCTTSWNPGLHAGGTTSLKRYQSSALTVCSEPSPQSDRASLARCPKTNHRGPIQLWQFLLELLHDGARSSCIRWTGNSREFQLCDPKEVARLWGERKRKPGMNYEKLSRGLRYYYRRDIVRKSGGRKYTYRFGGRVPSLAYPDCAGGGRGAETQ
To be noted: protein: recombinant; tags: N-terminal GST; dsDNA, one strand shown. An outline of the steps:
as §1

A further test addresses T5, ELF3 (Homo sapiens, UniProt P78545 1-371).
T5 sequence: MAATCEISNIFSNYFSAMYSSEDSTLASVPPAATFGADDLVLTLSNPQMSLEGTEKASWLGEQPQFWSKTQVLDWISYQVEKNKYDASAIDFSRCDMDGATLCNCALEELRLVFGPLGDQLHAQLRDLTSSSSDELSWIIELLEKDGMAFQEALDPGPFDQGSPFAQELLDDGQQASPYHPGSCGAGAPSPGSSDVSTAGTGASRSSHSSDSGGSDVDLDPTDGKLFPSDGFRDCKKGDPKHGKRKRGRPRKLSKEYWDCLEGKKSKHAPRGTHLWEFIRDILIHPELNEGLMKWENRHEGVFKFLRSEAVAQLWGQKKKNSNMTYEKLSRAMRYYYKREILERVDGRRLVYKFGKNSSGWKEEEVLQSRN
The following applies: protein: recombinant; tags: N-terminal GST; dsDNA, one strand shown. Summed up:
as §1

For another test, the target named is CRX (Homo sapiens, UniProt O43186 1-299). The following applies: protein: recombinant; tags: N-terminal GST; dsDNA, one strand shown. An outline of the steps:
as §1

Another test concerns the target ETV1 (Homo sapiens, UniProt P50549 1-477). The following applies: protein: recombinant; tags: N-terminal GST; dsDNA, one strand shown. An outline of the steps:
as §1

For another test, the target named is T6, ERF (Homo sapiens, UniProt P50548 1-548).
T6 sequence: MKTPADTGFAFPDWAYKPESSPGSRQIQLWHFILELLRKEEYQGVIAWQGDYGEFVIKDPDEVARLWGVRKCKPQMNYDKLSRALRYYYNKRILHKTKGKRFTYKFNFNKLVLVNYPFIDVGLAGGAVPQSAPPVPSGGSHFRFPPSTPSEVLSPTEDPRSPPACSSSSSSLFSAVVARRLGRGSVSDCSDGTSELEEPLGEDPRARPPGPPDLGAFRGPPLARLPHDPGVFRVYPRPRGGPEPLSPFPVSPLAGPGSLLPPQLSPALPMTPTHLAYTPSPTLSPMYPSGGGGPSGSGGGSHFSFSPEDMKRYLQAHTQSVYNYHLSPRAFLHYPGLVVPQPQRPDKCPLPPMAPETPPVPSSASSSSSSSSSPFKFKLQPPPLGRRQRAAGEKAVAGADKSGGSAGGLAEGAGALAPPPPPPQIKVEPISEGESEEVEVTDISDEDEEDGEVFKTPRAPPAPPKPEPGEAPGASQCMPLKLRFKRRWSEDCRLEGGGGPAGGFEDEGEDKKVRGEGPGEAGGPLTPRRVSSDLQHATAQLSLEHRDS
The following applies: protein: recombinant; tags: N-terminal GST; dsDNA, one strand shown. An outline of the steps: as §1

Another test has as its target T7, ETV3L (Homo sapiens, UniProt Q6ZN32 1-361).
T7 sequence: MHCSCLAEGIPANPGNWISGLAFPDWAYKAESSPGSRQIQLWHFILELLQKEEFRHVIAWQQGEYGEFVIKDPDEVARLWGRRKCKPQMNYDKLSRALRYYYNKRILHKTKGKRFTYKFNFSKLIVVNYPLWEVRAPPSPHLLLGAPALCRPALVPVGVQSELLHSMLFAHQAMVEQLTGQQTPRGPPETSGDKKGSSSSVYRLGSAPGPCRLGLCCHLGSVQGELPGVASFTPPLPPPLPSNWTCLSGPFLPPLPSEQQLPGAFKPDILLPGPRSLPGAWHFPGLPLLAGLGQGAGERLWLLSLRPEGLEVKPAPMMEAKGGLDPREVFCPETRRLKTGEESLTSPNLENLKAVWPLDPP
To be noted: protein: recombinant; tags: N-terminal GST; dsDNA, one strand shown. An outline of the steps: as §1

A further test addresses T8, ETS2 (Homo sapiens, UniProt P15036 1-469).
T8 sequence: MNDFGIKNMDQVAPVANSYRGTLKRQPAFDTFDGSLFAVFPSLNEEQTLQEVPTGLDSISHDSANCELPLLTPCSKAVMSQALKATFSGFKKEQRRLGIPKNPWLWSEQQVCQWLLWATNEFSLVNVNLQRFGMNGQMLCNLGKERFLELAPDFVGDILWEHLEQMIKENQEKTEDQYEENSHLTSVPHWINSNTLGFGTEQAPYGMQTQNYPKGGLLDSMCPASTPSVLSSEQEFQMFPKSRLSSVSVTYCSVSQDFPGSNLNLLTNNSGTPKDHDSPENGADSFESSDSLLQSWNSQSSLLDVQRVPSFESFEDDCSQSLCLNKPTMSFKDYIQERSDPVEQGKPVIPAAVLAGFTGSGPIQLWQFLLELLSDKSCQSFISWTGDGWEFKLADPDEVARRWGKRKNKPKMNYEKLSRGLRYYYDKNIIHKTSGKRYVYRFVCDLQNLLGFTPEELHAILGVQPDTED
The following applies: protein: recombinant; tags: N-terminal GST; dsDNA, one strand shown. An outline of the steps: as §1

A further test concerns the target T9, SPDEF (Homo sapiens, UniProt O95238 1-335).
T9 sequence: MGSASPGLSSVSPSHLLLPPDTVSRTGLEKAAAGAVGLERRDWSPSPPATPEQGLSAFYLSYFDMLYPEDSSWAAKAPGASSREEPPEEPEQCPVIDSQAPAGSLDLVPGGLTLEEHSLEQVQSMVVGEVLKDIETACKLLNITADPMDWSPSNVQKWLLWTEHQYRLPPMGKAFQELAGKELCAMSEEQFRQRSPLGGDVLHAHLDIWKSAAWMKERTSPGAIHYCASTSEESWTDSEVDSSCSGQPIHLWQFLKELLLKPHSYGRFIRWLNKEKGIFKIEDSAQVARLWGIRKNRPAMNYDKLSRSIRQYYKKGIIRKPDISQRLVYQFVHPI
The following applies: protein: recombinant; tags: N-terminal GST; dsDNA, one strand shown. Summed up: as §1

The target in a further test is T10, ETV7 (Homo sapiens, UniProt Q9Y603 1-341).
T10 sequence: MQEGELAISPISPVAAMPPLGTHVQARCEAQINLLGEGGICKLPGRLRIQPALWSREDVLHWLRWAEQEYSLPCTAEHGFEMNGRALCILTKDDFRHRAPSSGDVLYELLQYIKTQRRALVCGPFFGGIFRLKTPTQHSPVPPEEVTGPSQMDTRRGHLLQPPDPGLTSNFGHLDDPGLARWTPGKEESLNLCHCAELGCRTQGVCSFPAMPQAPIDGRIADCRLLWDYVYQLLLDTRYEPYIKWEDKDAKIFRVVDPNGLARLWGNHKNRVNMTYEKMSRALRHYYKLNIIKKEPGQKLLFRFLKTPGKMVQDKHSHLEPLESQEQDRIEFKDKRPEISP
The following applies: protein: recombinant; tags: N-terminal GST; dsDNA, one strand shown. Summed up:
as §1

A further test addresses T11, ELF5 (Homo sapiens, UniProt Q9UKW6-2 1-255).
T11 sequence: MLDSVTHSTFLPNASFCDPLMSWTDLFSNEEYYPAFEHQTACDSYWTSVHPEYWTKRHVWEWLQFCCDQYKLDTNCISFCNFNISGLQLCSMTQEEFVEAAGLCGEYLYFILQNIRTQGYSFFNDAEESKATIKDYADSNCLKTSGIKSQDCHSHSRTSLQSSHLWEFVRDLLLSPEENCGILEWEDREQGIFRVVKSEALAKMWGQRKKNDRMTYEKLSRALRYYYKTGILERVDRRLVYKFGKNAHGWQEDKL
To be noted: protein: recombinant; tags: N-terminal GST; dsDNA, one strand shown. Summed up: as §1

The next test addresses T12, ETV3 (Homo sapiens, UniProt P41162-2 1-143).
T12 sequence: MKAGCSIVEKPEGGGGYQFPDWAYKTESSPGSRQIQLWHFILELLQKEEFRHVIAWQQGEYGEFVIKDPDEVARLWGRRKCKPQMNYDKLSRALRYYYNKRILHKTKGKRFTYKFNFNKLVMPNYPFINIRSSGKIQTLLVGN
The following applies: protein: recombinant; tags: N-terminal GST; dsDNA, one strand shown. An outline of the steps: as §1

For another test, the target named is ETV6 (Homo sapiens, UniProt P41212 1-452). To be noted: protein: recombinant; tags: N-terminal GST; dsDNA, one strand shown. An outline of the steps: as §1
Sequence of ETV6 (P41212 whole entry): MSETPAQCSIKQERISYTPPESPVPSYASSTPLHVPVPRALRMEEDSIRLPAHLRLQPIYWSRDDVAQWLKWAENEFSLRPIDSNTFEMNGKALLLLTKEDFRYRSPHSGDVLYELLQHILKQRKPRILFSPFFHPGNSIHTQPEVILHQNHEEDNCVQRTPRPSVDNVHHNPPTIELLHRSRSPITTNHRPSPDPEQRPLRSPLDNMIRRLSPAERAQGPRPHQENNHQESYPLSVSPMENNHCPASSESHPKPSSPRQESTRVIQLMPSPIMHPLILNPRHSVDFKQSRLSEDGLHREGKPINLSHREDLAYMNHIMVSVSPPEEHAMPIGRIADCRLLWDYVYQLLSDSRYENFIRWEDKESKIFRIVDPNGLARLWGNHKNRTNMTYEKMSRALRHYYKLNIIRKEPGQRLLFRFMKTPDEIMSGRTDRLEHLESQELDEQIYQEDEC

Sequence of ELF4 (Q99607 whole entry): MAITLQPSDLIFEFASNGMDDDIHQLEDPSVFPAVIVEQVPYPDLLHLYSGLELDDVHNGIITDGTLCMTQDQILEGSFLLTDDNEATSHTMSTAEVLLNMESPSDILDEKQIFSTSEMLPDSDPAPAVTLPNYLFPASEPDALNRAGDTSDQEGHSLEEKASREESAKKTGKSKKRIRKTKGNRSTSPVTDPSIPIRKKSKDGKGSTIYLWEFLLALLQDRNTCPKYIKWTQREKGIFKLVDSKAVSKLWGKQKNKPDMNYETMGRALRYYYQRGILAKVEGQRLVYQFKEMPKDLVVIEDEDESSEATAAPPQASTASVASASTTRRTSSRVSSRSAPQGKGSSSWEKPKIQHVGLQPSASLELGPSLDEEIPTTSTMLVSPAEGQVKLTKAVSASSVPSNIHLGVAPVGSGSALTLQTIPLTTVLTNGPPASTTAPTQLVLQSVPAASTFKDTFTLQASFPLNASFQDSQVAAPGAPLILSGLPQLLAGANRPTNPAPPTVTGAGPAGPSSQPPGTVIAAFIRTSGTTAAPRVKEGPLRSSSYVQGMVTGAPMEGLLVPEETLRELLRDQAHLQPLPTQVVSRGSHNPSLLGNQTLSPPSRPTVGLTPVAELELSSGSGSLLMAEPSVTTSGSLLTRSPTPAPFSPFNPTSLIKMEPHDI
Sequence of CRX (O43186 whole entry): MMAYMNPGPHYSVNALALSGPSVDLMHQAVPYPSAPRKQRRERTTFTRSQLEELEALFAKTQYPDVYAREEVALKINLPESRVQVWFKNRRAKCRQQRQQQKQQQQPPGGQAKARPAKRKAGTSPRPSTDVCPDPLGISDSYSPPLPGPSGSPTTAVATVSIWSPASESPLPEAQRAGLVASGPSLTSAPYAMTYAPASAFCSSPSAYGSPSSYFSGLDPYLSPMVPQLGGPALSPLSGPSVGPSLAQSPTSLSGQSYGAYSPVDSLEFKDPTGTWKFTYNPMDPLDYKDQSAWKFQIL
Sequence of ETV5 (P41161 whole entry): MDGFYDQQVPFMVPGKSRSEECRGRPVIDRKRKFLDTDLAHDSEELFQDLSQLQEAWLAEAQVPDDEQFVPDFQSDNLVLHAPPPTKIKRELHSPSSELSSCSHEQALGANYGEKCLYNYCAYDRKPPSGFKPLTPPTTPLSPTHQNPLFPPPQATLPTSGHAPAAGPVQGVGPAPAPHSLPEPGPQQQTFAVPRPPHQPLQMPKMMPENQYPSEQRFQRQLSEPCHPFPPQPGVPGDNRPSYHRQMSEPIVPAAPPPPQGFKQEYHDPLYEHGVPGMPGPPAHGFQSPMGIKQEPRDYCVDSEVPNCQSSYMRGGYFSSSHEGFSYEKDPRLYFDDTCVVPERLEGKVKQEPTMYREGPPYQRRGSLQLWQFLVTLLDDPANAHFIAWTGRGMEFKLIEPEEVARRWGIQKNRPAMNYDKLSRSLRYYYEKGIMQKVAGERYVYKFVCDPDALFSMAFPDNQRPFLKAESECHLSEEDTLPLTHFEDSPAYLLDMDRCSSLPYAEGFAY
Sequence of HSF1 (Q00613 whole entry): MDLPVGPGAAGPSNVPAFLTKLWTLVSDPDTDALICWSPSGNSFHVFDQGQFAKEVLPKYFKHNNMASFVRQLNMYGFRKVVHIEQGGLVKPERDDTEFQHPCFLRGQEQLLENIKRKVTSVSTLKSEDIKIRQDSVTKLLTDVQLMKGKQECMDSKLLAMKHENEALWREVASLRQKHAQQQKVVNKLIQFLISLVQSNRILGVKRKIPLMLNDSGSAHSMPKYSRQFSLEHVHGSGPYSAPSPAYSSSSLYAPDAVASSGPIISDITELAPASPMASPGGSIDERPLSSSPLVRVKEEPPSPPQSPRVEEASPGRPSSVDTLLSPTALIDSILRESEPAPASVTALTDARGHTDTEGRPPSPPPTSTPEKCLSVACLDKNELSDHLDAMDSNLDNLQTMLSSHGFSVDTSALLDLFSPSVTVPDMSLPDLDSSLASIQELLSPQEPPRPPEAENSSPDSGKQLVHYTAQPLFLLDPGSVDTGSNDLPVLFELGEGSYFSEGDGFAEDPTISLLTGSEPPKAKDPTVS
Sequence of ETV1 (P50549 whole entry): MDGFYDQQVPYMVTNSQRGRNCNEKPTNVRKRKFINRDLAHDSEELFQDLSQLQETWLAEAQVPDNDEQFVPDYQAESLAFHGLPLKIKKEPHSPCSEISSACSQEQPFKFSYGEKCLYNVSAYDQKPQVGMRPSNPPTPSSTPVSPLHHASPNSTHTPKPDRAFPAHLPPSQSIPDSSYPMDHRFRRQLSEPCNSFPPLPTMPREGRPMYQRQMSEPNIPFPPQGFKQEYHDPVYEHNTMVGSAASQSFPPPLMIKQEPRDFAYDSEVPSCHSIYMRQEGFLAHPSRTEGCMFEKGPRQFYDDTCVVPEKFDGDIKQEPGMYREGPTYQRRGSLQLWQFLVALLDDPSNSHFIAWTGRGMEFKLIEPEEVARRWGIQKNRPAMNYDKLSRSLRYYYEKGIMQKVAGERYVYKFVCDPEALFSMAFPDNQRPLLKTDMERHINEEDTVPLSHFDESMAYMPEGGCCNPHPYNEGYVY

With CTTCGG, the binding signal with FEV was 1.51 fold enrichment (6-mer frequency, TF over GST control); with ETV5 it was 1.54 fold enrichment (6-mer frequency, TF over GST control); with HSF1 it was 1.77 fold enrichment (6-mer frequency, TF over GST control); in the test with SPIC, 1.48 fold enrichment (6-mer frequency, TF over GST control); in the test with ELF4 it was 1.5 fold enrichment (6-mer frequency, TF over GST control); in the test with ELK4 it was 1.52 fold enrichment (6-mer frequency, TF over GST control). Besides, the binding signal in the test with ETV2 is 1.52 fold enrichment (6-mer frequency, TF over GST control); in the test with ELF3, 1.39 fold enrichment (6-mer frequency, TF over GST control); with CRX it was 1.52 fold enrichment (6-mer frequency, TF over GST control); with ETV1 it was 1.72 fold enrichment (6-mer frequency, TF over GST control); with ERF, 1.68 fold enrichment (6-mer frequency, TF over GST control); in the test with ETV3L, 1.42 fold enrichment (6-mer frequency, TF over GST control). The binding signal with ETS2 is 1.48 fold enrichment (6-mer frequency, TF over GST control); in the test with SPDEF, 1.36 fold enrichment (6-mer frequency, TF over GST control); with ETV7, 1.39 fold enrichment (6-mer frequency, TF over GST control); with ELF5 it was 1.41 fold enrichment (6-mer frequency, TF over GST control); with ETV3, 1.55 fold enrichment (6-mer frequency, TF over GST control); in the test with ETV6 it was 1.27 fold enrichment (6-mer frequency, TF over GST control).
